A selection: hits, their analogues and other compounds. The true share with any hit is near 2.8%.
hERG WT inh: KCNH2 (human, wildtype) channel inhibition; Q12809; U2OS, BacMam KCNH2, thallium flux FluxOr; active compounds read low; activity change, % at 1.84 µM; 0.37% of 340,000 active; AID 720551;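 active = maximum activity change below -70%; inconclusive = maximum activity change between -70% and -50%; inactive = maximum activity change above -50%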; also: % is scaled to controls: 0 for no effect and ±100 for the full control effect
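U2OS cells were transduced with wild-type KCNH2 virus (2.03 x 10^8 / mL) for 4 h at room temperature, then cultured overnight at 37 C. Thallium flux was read with FluxOr dye. Rate constants were normalized to DMSO controls.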
GLS inhibitor: blocks human kidney-isoform glutaminase activity; O94925; GLS enzymatic activity, qHTS titration; Potency, µM (series often up to 45.5 µM), without a hit: top-dose activity change, negative = inhibition, most hits filed as inhibitors; 0.21% of 410,000 active; AID 624170; also: potency is read from the fitted curve at half-maximal effect; % is scaled to controls: 0 for no effect and ±100 for the full control effect
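Glutamate formation by hKGA was monitored fluorometrically using coupled glutamate oxidase, HRP and Amplex Red. Substrate was added as 1 mM L-glutamine solution; incubation was 30 min at RT after an initial read.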
HEK293 tox: cytotoxicity in counter-screen for GLP-1R inverse agonists; HEK293 cAMP-luciferase reporter cells, luminescence, 24 h; Potency, µM (top dose mostly 38.3 µM), for inactives: at the top dose activity change, negative = inhibition, most hits filed as inhibitors; 0.13% of 410,000 active; AID 624418;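 also: loss of luciferase light is scored as toxicity; potency is read from the fitted curve at half-maximal effect; % is scaled to controls: 0 for no effect and ±100 for the full control effect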
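To flag toxic compounds, the library was rerun on cells for 24 hr at 37 deg C and 5% CO2. Viability-linked luminescence was captured 12 min after adding luciferase detection reagent.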
GLP1R inv ag: inverse agonists of human GLP-1 receptor; AID 624417; HEK293 GLP-1R CRE-luciferase, luminescence, 24 h; GLP-1R form is constitutively active; Potency, µM (titrated, usually from 38.3 µM), without a hit: at the highest dose activity change, negative = inhibition, most hits filed as inhibitors; 1.6% of 410,000 active; P43220; also: potency is read from the fitted curve at half-maximal effect; % is scaled to controls: 0 for no effect and ±100 for the full control effect; nearly all actives have a fitted effect of over 55% in size
Target sequence (P43220 whole entry, looked up): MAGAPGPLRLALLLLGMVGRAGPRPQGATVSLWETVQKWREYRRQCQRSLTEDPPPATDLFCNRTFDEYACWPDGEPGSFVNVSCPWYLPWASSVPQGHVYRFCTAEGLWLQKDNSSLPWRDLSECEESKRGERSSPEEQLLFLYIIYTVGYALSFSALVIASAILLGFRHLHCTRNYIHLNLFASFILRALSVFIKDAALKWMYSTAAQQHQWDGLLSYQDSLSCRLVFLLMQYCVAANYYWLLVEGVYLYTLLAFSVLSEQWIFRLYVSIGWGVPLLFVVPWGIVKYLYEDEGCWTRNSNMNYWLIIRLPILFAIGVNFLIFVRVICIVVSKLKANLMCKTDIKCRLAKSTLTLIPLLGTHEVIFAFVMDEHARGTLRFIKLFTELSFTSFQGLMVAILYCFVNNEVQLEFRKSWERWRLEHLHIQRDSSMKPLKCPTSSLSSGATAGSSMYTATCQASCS
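Using stably transfected HEK293 (constitutively active GLP-1R, cAMP-luciferase reporter), compounds were incubated 24 hr and luciferase measured by luminescence.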
KCNH2 3.1 inh: blocks the human KCNH2 3.1 channel isoform | U2OS KCNH2 3.1, thallium flux FluxOr; active compounds read low | activity change, % (tested at about 1.8 µM) | 0.95% of 340,000 active;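 active = maximum activity change below -70%; inconclusive = maximum activity change from -70% to -50%; inactive = maximum activity change above -50%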;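 also: thallium influx rate constant from kinetic fluorescence after stimulation buffer; % is scaled to controls: 0 for no effect and ±100 for the full control effect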
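Measured as rate of thallium-driven FluxOr signal in transduced U2OS cells carrying the 3.1 channel, read kinetically for 2 min upon stimulation; values are rate constants scaled to DMSO control wells.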
GLP-1R agonist: agonists of human GLP-1 receptor | 0.007% of 380,000 active | HEK293 GLP-1R CRE-luciferase, luminescence, 4-6 h; cells express a hypersensitive GLP-1R form | Potency, µM (series often up to 45.6 µM), without a hit: at the top dose activation, hits mostly activators | P43220 | AID 624172; also: potency is read from the fitted curve at half-maximal effect; % of control where 0% means no effect
* = called active by the depositor; u = inconclusive; x = not tested or not shown. Unless noted, calls follow the shape of the dose curve; as a rule, active = well fitted curve in the direction sought with a large enough effect; inconclusive = small, poorly fitted or top-dose-only effect, or another doubt; inactive = no such curve, though single readings can be large; an effect the other way counts as inactive or inconclusive.

SMILES	hERG WT inh	GLS inhibitor	HEK293 tox	GLP1R inv ag	KCNH2 3.1 inh	GLP-1R agonist
O=C1Nc2ccccc2CCC1Sc1nnc(-c2ccc(Cl)cc2)s1 (configuration not stated)	6.2	-0.9%	5.9%	0.0%	-72.1*	-6.3%
Cc1ccc([N+](=O)[O-])c(OCCCN2CCC(Cc3ccccc3)CC2)c1	-126.6*	14.5%	u	u	-96.6*	-7.9%
COc1ccc(C(=O)CN2C(=O)N(c3ccc(C(C)=O)cc3)S(=O)(=O)c3ccccc32)cc1	x	-10.8%	-1.3%	12.2%	x	0.2%
Cn1c(N)c(C(=O)c2cc(-c3ccccn3)nc3ccccc23)c(=O)[nH]c1=O	-101.2*	-11.6%	-15.7%	26.9%	-0.5	2.1%
CCOC(=O)C1(Cc2cccc(OC)c2)CCN(Cc2ccc(C)s2)CC1	u	-4.6%	u	10µM*	-76.1*	3.2%
COc1ccccc1/C=C/C=C(\C#N)C(=O)NC(C)c1ccccc1 (configuration not stated)	5.7	-2.6%	u	11.2µM*	u	13.2%
COc1cc(/C=C/C(=O)NC(C)C2CC3CCC2C3)cc(OC)c1OC (configuration not stated)	6.5	-11.6%	2.5%	28.7%	2.9	u
Cc1ccc(C(O)(C(=O)NNc2ccccn2)c2ccc(C)cc2)cc1	1.4	12.6µM*	-2.6%	32.8%	1.9	4.1%
CCOC(=O)c1nnn(CC(=O)N2N=C(c3ccc(Cl)cc3)CC2c2ccc(OC)cc2)c1C(=O)OCC (configuration not stated)	-76.3*	-5.1%	-17.0%	-19.5%	u	0.2%
O=C(O)c1cccc(-n2cccc2/C=C/[N+](=O)[O-])c1	-3.8	10µM*	-13.9%	4.5%	5.2	0.0%
Cc1cc(S(=O)(=O)Nc2nc(CN3CCOCC3)nc3sc4c(c23)CCC4)cc(C)c1C	-6.6	u	12.3%	-6.4%	-0.4	-16.8%
COc1ccc(CNC(=O)CSCc2nc(-c3ccccc3C)oc2C)cc1	x	0.7%	0.3%	-26.5%	x	x
Cc1ccc(-c2nc(C(=O)NCC3CCCO3)cc3c2[nH]c2ccccc23)cc1 (configuration not stated)	15.4	9.2%	u	u	-2.6	-4.7%
O=C(CCCC(=O)N1CCN(c2ccc([N+](=O)[O-])cc2)CC1)c1ccccc1	-88.4*	6.5%	-29.7%	-3.7%	-95.4*	2.9%
Cc1ccc(N2C(=O)N3[C@H](c4ccc(Cl)cc4)[C@@H]4C(=O)N(C5CCCCC5)C(=O)[C@@H]4[C@]3(Cc3ccccc3)C2=O)cc1	-8.2	-6.1%	-2.2%	u	-12.9	-2.5%
O=C1[C@H]2[C@@H](c3ccc(Cl)cc3)N3C(=O)N(c4cccc(Cl)c4)C(=O)[C@@]3(Cc3ccc(Cl)cc3)[C@H]2C(=O)N1C1CCCCC1	-9.2	4.0%	-16.3%	3.98µM*	-5.0	-5.5%
CNC(=S)NNC(=O)CCn1nc(C)c(Br)c1C	-8.6	4.0%	-11.3%	0.0%	2.9	-9.2%
O=C(Nc1ccc2c(c1)CCC2)C1CCN(c2c3c(nc4ncnn24)CCC3)CC1	1.9	2.0%	u	u	26.8	-1.3%
OCCNCc1cc(Br)ccc1OCc1ccc(Cl)cc1Cl	6.8	1.3%	u	6.31µM*	-28.7	-27.0%
Cc1ccc(-n2nnc(-c3nc(-c4cccs4)no3)c2N)cc1C	x	-4.8%	10.5%	2.7%	x	x
O=C(CCN1C(=O)/C(=C/c2ccccc2F)SC1=S)Nc1cccnc1	-34.0	4.9%	-0.7%	1.2%	-106.7*	-0.4%
C=CCNC(=S)N/N=C/c1ccc(C)cc1C	-12.4	-4.4%	u	u	-1.0	0.0%
CCCCCCCCCCCCCCCC[N+](C)(C)Cc1ccccc1	x	31.6µM*	x	x	x	-6.1%
COC(=S)Nc1cccc(C(F)(F)F)c1	2.6	-2.4%	1.1%	0.0%	-21.0	7.7%
Cc1ccc(NC(=O)C(C)Oc2ccccc2)cc1S(=O)(=O)N1CCCCCC1 (configuration not stated)	24.4	0.5%	3.1%	12.6µM*	-17.8	3.1%
SMILES	hERG WT inh	GLS inhibitor	HEK293 tox	GLP1R inv ag	KCNH2 3.1 inh	GLP-1R agonist
COc1ccccc1NS(=O)(=O)c1cc(C(=O)NCC(c2ccco2)N(C)C)ccc1C (configuration not stated)	-7.3	14.6%	-1.4%	u	-9.2	8.0%
Cc1ccc(Sc2ncccc2COC(=O)Nc2ccccc2)cc1	-11.5	14.2%	-2.1%	7.94µM*	-5.8	0.3%
COCCOC(=O)C1=C(C)NC(=O)NC1c1cccs1 (configuration not stated)	11.3	-8.9%	-6.5%	15.1%	0.4	-8.2%
N#Cc1cnn(-c2cccc(Cl)c2)c1N	-4.5	0.0%	8.3%	16.5%	-86.4*	-2.1%
COc1ccccc1N1CCN(S(=O)(=O)c2c(C)nc3sc(C)c(C)n3c2=O)CC1	x	0.1%	-5.4%	0.8%	x	x
CCn1cc(CN2CCN(Cc3ccccc3)C(CCO)C2)c2ccccc21 (configuration not stated)	6.7	3.4%	-22.6%	10µM*	-2.7	-0.2%
c1csc(-c2nc(N3CCOCC3)c3ccccc3n2)c1	-0.2	2.9%	10.2%	-7.5%	6.4	33.6%
CCCOc1ccc(NC(=O)CC2C(=O)N(C)C(=S)N2Cc2cccs2)cc1 (configuration not stated)	-7.4	4.2%	-19.5%	7.94µM*	-14.4	-6.9%
CC(C)(O)C(=O)NNC(=S)Nc1cccc(C(F)(F)F)c1	-9.8	0.3%	-4.6%	-2.1%	-93.8*	1.8%
O=C(Cn1ncn2nc(-c3cccs3)cc2c1=O)NCc1ccccc1Cl	x	-1.0%	-1.0%	3.2%	x	x
c1ccc(Cc2noc(CN3CCCN(C4Cc5ccccc5C4)CC3)n2)cc1	-23.1	10.6%	-13.6%	u	u	-2.6%
O=C(NCC(c1ccco1)N1CCCCC1)C(c1ccccc1)c1ccccc1 (configuration not stated)	-7.5	-18.1%	0.4%	11.2µM*	-12.6	4.6%
COc1cc(OC)cc(C(=O)Oc2c(Sc3ccccc3)c(C)nn2C(C)(C)C)c1	x	-8.3%	-21.4%	u	x	x
